According to PubChem BioAssay (NCATS):
Results filed as inconclusive are left out. Calls of active or inactive are those of the source. Unless noted, calls follow the shape of the dose curve; as a rule, active = well fitted curve in the direction sought with a large enough effect; inconclusive = small, poorly fitted or top-dose-only effect, or another doubt; inactive = no such curve, though single readings can be large; an effect the other way counts as inactive or inconclusive.

How the values were obtained:
[1] = molecular target: Cytochrome P450 1A2 (Homo sapiens) (UniProt P05177); experiment: p450-cyp1a2 (AID 410; calls by dose curve; also: potency is read from the fitted curve at half-maximal effect)
Summary of the method: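 O-Demethylation of luciferin 6' methyl ether by human CYP1A2 is monitored as luciferase luminescence. Substrate sits at Km (100uM); enzyme is 20nM. Values are scaled to 57 uM furafylline as maximal inhibition.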

[2] = molecular target: Glucocorticoid receptor (Homo sapiens) (UniProt P04150); experiment: GR-GFP Redistribution (AID 450;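 active = compounds whose dose series gives a full or clear partial fitted curve of increased nuclear translocation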; also: potency is read from the fitted curve at half-maximal effect)
[3] = molecular target: Glucocorticoid receptor (Homo sapiens) (UniProt P04150); experiment: GR-EFC Redistribution (AID 451; calls by dose curve; also: potency is read from the fitted curve at half-maximal effect); details: CHO-K1 GR-EFC translocation, beta-gal luminescence, 2 h
Summary of the method: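 Translocation of GR-ED fusion to nuclear EA restores b-gal, read by luminescence after 1 h room-temperature detection. Engineered CHO-K1 biosensor cells, 1,000/well, exposed 2 h at 37 C to titrations up to 46 uM final.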

[4] = molecular target: Mitogen-activated protein kinase 10 (Mus musculus) (UniProt Q61831); experiment: JNK3 AlphaScreen Assay (AID 530; active = well fitted curve in either direction with a large enough effect, not every such curve was filed as active;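 also: kinase came from lysate of stimulated human HepG2 cells; signal reports phosphorylation of biotinylated GST-cJun 1-79 at Ser73 with 10 µM ATP; % is scaled to controls: 0 for no effect and ±100 for the full control effect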)
Summary of the method: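 qHTS titrations with 15 min compound pre-incubation before adding ATP (10 uM final). Read-out: AlphaScreen of Ser73-phosphorylated biotin-GST-cJun using HepG2 lysate JNK3 activated by IL-1β and TNFα.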

[5] = molecular target: ATP-dependent 6-phosphofructokinase (Trypanosoma brucei brucei) (UniProt O15648); experiment: qHTS Assay to Find Inhibitors of T. brucei phosphofructokinase: hit validation (AID 492961);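 also: luminescence reports ADP formed as PFK phosphorylates fructose-6-phosphate with ATP; % is scaled to controls: 0 for no effect and ±100 for the full control effect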
Summary of the method: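 In this biochemical qHTS validation, titrated compounds were tested against 1.25 nM PFK with 0.1 mM ATP and 0.5 mM F6P. Percent activity came from controls lacking or containing enzyme.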

[6] = molecular target: Ubiquitin carboxyl-terminal hydrolase 1 (Homo sapiens) (UniProt O94782); experiment: Inhibitors of USP1/UAF1: Pilot qHTS (AID 504865);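 also: rhodamine fluorescence freed from ubiquitin-rhodamine substrate followed over time; top concentration of the series differs between compounds; % is scaled to controls: 0 for no effect and ±100 for the full control effect; nearly all actives have a fitted effect of over 35% in size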
Summary of the method: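 USP1/UAF1 complex (1nM) preincubated with compound 15 min at room temperature, then Ub-Rho substrate (150nM final) added. Fluorescence read kinetically at 480/540 nm, 6 reads every 60 seconds. Buffer: 50mM HEPES pH 7.8, 0.5mM EDTA, 0.1 mg/ml BSA, 1mM TCEP, 0.01% Tween-20.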

[7] = molecular target: DNA dC->dU-editing enzyme APOBEC-3G (Homo sapiens) (UniProt Q9HC16); experiment: qHTS for inhibitors of Vif-A3G interactions: Validation (AID 588379); also: 0% is about no effect
Summary of the method: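 Yellow fluorescence (Ex 488, Em 500-530) of Vif-coexpressing HeLa A3G-eYFP cells, scanned by Acumen cytometer, reports blocked A3G degradation. Cells plated at 700/well overnight at 37 deg C before compound addition, then a further overnight compound incubation at 37 deg C.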

[8] = molecular target: Luciferin 4-monooxygenase (Photinus pyralis) (UniProt P08659); experiment: Biochemical firefly luciferase enzyme assay for NPC (AID 624030);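 also: purified P. pyralis luciferase at 10 nM with luciferin and ATP substrate; 0% = DMSO and -100% = full luciferase inhibition by PTC124 control; nearly all actives have a fitted effect of over 70% in size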
Summary of the method: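 Direct inhibition of firefly luciferase enzyme (10 nM final, 50 mM Tris Acetate) assessed by luminescence within 5 minutes. Percent activity scaled between DMSO and PTC124 positive control, with concentration-effect curves classified by fit quality and response.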

[9] = S16 Schwann cell viability assay (CellTiter-Glo assay) (AID 624031);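 also: cellular ATP luminescence as a viability measure; plate controls were DMSO-treated cells for no effect and cell-free wells for full effect; nearly all actives have a fitted effect of over 70% in size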
Summary of the method: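 Native S16 rat Schwann cells, 500-750 cells/well in DMEM with 10% FBS, dosed with compound after overnight culture and incubated 24h at 37 degree Celsius/5% CO2. Viability by CellTiter-Glo luminescence; % activity normalized to no-cell wells and DMSO-treated cells.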

[10] = S16 Schwann cell PMP22 intronic element firefly luciferase assay (AID 624032);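 also: plate controls were DMSO for no effect and PTC124 positive control mean for full effect; nearly all actives have a fitted effect of over 30% in size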
Summary of the method: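 Luciferase reporter of PMP22 intronic-element expression in stably transfected S16 rat Schwann cells, read by ONE-Glo luminescence after 24 h compound exposure at 37 C. Activity scaled between DMSO (0%) and positive-control PTC124; concentration-effect curves quality-classified.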

[11] = S16 Schwann cell PMP22 intronic element beta-lactamase assay (AID 624044; calls by dose curve;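 also: 0% = DMSO and -100% = potassium clavulanate positive control; nearly all actives have a fitted effect of over 15% in size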); details: S16 rat Schwann cells, PMP22 element beta-lactamase FRET, 24 h; ratio activity, negative = inhibition: at 38.3 µM (top of the series)
Summary of the method: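 Beta-lactamase reporter under a PMP22 intronic regulatory element in stable S16 rat Schwann cells; 24 h compound exposure. 460 nm blue signal normalized between DMSO (0%) and potassium clavulanate, with 535 nm FRET tracking viability; curves classed by r2 and response.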

[12] = qHTS profiling for inhibitors of Plasmodium falciparum proliferation (AID 504749);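 also: 0% = DMSO vehicle and full inhibition = artemisinin control; nearly all actives have a fitted effect of over 60% in size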; details: P. falciparum in erythrocytes, SYBR Green DNA, 72 h, at 28.7 µM (top of the series)
Summary of the method: (§1)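 SYBR Green fluorescence of parasite DNA, read after lysis and overnight dark incubation, measured growth over 72 h in erythrocyte culture at 0.3% parasitemia and 2.5% hematocrit. Data normalised to DMSO and 0.29 uM artemisinin, with plate-drift correction.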

[13] = tested on: 3D7; experiment: as above; details: P. falciparum in erythrocytes, SYBR Green DNA, 72 h; series mostly up to 28.7 µM
Summary of the method: as §1

[14] = tested on: 7G8; experiment: as above; details: P. falciparum in erythrocytes, SYBR Green DNA, 72 h; series mostly up to 28.7 µM
Summary of the method: as §1

[15] = tested on: AA1029; experiment: as above; details: P. falciparum in erythrocytes, SYBR Green DNA, 72 h; series mostly up to 28.7 µM
Summary of the method: as §1

[16] = tested on: AS120; experiment: as above; details: P. falciparum in erythrocytes, SYBR Green DNA, 72 h; series mostly up to 28.7 µM
Summary of the method: as §1

[17] = tested on: ATS189; experiment: as above; details: P. falciparum in erythrocytes, SYBR Green DNA, 72 h; series mostly up to 28.7 µM
Summary of the method: as §1

[18] = tested on: ATS95; experiment: as above; details: P. falciparum in erythrocytes, SYBR Green DNA, 72 h; series mostly up to 28.7 µM
Summary of the method: as §1

[19] = tested on: C2A; experiment: as above; details: P. falciparum in erythrocytes, SYBR Green DNA, 72 h; series mostly up to 28.7 µM
Summary of the method: as §1

[20] = tested on: CP185; experiment: as above; details: P. falciparum in erythrocytes, SYBR Green DNA, 72 h; series mostly up to 28.7 µM
Summary of the method: as §1

[21] = tested on: CP191; experiment: as above; details: P. falciparum in erythrocytes, SYBR Green DNA, 72 h; series mostly up to 28.7 µM
Summary of the method: as §1

[22] = tested on: CP192; experiment: as above; details: P. falciparum in erythrocytes, SYBR Green DNA, 72 h; series mostly up to 28.7 µM
Summary of the method: as §1

[23] = tested on: CP194; experiment: as above; details: P. falciparum in erythrocytes, SYBR Green DNA, 72 h; series mostly up to 28.7 µM
Summary of the method: as §1

[24] = tested on: CP201; experiment: as above; details: P. falciparum in erythrocytes, SYBR Green DNA, 72 h; series mostly up to 28.7 µM
Summary of the method: as §1

[25] = tested on: CP203; experiment: as above; details: P. falciparum in erythrocytes, SYBR Green DNA, 72 h; series mostly up to 28.7 µM
Summary of the method: as §1

[26] = tested on: CP211; experiment: as above; details: P. falciparum in erythrocytes, SYBR Green DNA, 72 h; series mostly up to 28.7 µM
Summary of the method: as §1

[27] = tested on: CP215; experiment: as above; details: P. falciparum in erythrocytes, SYBR Green DNA, 72 h; series mostly up to 28.7 µM
Summary of the method: as §1

[28] = tested on: CP217; experiment: as above; details: P. falciparum in erythrocytes, SYBR Green DNA, 72 h; series mostly up to 28.7 µM
Summary of the method: as §1

[29] = tested on: CP237; experiment: as above; details: P. falciparum in erythrocytes, SYBR Green DNA, 72 h; series mostly up to 28.7 µM
Summary of the method: as §1

[30] = tested on: CP238; experiment: as above; details: P. falciparum in erythrocytes, SYBR Green DNA, 72 h; series mostly up to 28.7 µM
Summary of the method: as §1

[31] = tested on: CP247; experiment: as above; details: P. falciparum in erythrocytes, SYBR Green DNA, 72 h; series mostly up to 28.7 µM
Summary of the method: as §1

[32] = tested on: CP250; experiment: as above; details: P. falciparum in erythrocytes, SYBR Green DNA, 72 h; series mostly up to 28.7 µM
Summary of the method: as §1

[33] = tested on: CP252; experiment: as above; details: P. falciparum in erythrocytes, SYBR Green DNA, 72 h; series mostly up to 28.7 µM
Summary of the method: as §1

[34] = tested on: CP256; experiment: as above; details: P. falciparum in erythrocytes, SYBR Green DNA, 72 h; series mostly up to 28.7 µM
Summary of the method: as §1

[35] = tested on: CP260; experiment: as above; details: P. falciparum in erythrocytes, SYBR Green DNA, 72 h; series mostly up to 28.7 µM
Summary of the method: as §1

Chain of Glucocorticoid receptor (Homo sapiens) (P04150 whole entry, looked up, the tested form may be a part): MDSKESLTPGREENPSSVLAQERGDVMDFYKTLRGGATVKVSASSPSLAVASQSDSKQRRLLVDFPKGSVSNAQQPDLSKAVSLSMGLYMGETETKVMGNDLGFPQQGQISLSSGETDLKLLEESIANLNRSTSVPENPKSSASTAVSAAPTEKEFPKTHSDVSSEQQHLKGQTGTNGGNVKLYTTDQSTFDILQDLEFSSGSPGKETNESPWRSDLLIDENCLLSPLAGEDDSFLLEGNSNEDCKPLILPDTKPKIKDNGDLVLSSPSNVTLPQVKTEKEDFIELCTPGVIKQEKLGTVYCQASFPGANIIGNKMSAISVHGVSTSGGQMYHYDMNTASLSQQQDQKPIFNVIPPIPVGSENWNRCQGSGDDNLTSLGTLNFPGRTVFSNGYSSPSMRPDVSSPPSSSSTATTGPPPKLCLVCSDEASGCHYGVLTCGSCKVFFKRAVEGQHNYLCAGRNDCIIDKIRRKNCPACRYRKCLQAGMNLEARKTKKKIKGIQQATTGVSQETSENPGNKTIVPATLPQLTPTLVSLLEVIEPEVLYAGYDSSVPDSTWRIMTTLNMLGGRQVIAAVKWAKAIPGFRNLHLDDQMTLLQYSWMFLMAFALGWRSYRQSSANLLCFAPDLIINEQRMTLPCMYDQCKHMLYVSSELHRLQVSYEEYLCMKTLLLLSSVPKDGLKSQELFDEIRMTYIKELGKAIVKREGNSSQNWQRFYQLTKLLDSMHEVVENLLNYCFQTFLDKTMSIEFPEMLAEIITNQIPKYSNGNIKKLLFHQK
Chain of Luciferin 4-monooxygenase (Photinus pyralis) (P08659 whole entry, looked up): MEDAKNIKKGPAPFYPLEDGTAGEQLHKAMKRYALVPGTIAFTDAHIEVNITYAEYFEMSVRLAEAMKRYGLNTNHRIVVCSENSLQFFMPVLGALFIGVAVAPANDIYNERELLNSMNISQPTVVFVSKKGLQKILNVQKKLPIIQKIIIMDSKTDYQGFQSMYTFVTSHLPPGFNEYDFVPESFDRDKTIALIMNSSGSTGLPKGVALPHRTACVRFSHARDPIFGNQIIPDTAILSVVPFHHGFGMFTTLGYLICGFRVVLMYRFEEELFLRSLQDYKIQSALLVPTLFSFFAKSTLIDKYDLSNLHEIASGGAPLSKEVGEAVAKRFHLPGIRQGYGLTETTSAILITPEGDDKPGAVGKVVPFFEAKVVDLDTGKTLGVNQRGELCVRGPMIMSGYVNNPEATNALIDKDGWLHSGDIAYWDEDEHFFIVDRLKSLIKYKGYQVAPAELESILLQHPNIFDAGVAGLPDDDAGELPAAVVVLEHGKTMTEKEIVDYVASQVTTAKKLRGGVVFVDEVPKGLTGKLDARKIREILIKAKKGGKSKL
Chain of Ubiquitin carboxyl-terminal hydrolase 1 (Homo sapiens) (O94782 whole entry, looked up): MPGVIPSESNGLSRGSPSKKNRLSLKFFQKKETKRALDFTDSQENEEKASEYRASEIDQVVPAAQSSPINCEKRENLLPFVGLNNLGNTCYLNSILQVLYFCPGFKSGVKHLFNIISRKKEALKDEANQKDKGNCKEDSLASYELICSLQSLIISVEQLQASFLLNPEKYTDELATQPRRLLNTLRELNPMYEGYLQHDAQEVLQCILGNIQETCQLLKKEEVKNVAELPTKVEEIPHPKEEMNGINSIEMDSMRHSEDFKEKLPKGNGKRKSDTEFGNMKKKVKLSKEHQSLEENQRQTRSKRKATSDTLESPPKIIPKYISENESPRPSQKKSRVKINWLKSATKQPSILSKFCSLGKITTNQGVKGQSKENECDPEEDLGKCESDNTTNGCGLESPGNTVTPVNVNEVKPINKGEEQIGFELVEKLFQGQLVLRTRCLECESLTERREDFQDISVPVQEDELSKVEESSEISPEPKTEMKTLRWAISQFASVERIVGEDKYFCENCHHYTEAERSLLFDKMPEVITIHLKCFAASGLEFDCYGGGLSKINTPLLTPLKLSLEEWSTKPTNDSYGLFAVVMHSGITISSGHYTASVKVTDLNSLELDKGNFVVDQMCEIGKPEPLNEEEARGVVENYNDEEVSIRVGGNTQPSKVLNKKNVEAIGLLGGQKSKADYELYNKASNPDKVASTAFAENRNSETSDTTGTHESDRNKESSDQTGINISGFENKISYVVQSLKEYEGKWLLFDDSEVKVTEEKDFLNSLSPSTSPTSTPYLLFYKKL
Chain of Cytochrome P450 1A2 (Homo sapiens) (P05177 whole entry, looked up): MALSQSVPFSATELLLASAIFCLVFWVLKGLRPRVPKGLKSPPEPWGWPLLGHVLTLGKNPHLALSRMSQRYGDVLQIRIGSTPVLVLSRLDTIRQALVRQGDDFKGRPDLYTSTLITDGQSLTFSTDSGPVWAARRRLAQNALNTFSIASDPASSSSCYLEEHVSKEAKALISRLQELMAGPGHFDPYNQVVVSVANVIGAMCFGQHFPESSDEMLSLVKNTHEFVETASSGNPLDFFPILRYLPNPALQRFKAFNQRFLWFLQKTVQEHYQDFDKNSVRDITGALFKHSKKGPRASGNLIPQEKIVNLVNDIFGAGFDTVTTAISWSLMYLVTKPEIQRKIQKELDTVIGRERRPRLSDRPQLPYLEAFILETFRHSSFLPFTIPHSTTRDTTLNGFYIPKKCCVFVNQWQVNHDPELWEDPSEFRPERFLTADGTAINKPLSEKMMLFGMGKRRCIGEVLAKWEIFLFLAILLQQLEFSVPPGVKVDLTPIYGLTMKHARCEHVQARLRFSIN
Chain of ATP-dependent 6-phosphofructokinase (Trypanosoma brucei brucei) (O15648 whole entry, looked up): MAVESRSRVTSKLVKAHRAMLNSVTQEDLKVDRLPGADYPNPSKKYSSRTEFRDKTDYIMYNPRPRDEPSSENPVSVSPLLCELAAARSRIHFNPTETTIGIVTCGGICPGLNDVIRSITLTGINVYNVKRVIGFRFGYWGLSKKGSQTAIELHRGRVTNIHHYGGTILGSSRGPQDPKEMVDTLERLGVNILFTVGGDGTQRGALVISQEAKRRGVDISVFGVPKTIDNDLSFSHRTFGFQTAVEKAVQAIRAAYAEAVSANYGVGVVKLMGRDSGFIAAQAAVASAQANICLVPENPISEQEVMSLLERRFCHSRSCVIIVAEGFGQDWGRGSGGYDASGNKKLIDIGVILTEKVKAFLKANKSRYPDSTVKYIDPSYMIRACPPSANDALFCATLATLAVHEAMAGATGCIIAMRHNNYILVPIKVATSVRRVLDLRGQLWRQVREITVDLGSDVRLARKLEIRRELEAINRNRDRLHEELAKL
Chain of DNA dC->dU-editing enzyme APOBEC-3G (Homo sapiens) (Q9HC16 whole entry, looked up): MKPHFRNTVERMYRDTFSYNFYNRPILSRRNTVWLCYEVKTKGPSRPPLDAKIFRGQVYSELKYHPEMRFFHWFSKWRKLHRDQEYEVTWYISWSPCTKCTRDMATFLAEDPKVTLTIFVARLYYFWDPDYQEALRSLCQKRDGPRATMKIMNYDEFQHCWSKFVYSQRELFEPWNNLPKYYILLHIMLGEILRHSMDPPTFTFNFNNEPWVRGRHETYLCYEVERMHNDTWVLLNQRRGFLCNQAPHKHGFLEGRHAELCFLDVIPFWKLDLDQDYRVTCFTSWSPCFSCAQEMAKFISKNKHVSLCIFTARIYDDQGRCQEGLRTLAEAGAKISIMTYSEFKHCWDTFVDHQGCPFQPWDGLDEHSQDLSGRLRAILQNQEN

O=C(O)[C@H]1C[C@@H](CP(=O)(O)O)CCN1
inactive: Potency [2] > 46 µM | Potency [3] > 46 µM | Potency [4] | Potency [5] | Potency [6] | outcome [7] | Potency [8] | Potency [9] | Potency [10] | Potency [11] | activity, negative = inhibition ([12]; parasite line A) -7.9% | activity, negative = inhibition ([12]; parasite line B) -2.91% | Potency [13] | Potency [14] | Potency [15] | Potency [16] | Potency [17] | Potency [18] | Potency [19] | Potency [20] | Potency [21] | Potency [22] | Potency [23] | Potency [24] | Potency [25] | Potency [26] | Potency [27] | Potency [28] | Potency [29] | Potency [30] | Potency [31] | Potency [32] | Potency [33] | Potency [34] | Potency [35]
active: Potency [1] 25.1 µM
